The text below walks through data of ChEMBL document CHEMBL3988442, “University of Dundee, Small-Polar-MMV Screening Library” (2021).

For part of these data: Measured potencies and affinities stand elsewhere.

The target of assay [1] is T1, Methionyl-tRNA synthetase, putative (Leishmania donovani (strain BPK282A1)) (UniProt E9BF75).
T1 sequence (whole entry): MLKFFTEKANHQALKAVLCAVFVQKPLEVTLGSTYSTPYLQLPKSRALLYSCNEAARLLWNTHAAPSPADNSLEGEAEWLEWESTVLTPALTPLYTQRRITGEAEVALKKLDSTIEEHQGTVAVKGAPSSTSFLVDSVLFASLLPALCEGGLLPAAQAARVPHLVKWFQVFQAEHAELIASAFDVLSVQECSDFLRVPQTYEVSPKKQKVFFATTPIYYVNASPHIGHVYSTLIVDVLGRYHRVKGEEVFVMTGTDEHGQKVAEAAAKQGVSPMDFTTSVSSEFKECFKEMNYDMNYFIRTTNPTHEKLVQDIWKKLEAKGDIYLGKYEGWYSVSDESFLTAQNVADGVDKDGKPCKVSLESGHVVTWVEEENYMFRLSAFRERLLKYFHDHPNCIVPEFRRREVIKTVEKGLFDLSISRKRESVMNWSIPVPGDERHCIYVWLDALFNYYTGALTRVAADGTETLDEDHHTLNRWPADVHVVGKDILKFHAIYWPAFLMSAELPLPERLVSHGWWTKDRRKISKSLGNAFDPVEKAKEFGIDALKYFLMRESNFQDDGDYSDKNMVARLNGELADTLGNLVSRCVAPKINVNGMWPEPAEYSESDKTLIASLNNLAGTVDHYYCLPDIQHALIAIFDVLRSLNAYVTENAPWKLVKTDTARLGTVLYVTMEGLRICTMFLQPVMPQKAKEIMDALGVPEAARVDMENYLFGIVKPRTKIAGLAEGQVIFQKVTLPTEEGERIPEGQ
As to the kind of experiment: Leishmania donovani Methionine tRNA synthetase (LdMetRS):v7. Dose response assay. In kind it is functional. On the set-up: conc 80 nM, time 150 minutes.

Assay [2] concerns the target Protein translocase subunit SecA (Escherichia coli (strain K12)) (UniProt P10408). As to the kind of experiment: Assay to Identify E. coli SecA ATPase Inhibitors. On the set-up: scale not given: direction of the effect not stated beside the values. The following applies: 30 µM. In kind it is functional.
The target of assay [3] is T2, Ubiquitin-activating enzyme e1, putative (Leishmania donovani (strain BPK282A1)) (UniProt E9BSI1).
T2 sequence (whole entry): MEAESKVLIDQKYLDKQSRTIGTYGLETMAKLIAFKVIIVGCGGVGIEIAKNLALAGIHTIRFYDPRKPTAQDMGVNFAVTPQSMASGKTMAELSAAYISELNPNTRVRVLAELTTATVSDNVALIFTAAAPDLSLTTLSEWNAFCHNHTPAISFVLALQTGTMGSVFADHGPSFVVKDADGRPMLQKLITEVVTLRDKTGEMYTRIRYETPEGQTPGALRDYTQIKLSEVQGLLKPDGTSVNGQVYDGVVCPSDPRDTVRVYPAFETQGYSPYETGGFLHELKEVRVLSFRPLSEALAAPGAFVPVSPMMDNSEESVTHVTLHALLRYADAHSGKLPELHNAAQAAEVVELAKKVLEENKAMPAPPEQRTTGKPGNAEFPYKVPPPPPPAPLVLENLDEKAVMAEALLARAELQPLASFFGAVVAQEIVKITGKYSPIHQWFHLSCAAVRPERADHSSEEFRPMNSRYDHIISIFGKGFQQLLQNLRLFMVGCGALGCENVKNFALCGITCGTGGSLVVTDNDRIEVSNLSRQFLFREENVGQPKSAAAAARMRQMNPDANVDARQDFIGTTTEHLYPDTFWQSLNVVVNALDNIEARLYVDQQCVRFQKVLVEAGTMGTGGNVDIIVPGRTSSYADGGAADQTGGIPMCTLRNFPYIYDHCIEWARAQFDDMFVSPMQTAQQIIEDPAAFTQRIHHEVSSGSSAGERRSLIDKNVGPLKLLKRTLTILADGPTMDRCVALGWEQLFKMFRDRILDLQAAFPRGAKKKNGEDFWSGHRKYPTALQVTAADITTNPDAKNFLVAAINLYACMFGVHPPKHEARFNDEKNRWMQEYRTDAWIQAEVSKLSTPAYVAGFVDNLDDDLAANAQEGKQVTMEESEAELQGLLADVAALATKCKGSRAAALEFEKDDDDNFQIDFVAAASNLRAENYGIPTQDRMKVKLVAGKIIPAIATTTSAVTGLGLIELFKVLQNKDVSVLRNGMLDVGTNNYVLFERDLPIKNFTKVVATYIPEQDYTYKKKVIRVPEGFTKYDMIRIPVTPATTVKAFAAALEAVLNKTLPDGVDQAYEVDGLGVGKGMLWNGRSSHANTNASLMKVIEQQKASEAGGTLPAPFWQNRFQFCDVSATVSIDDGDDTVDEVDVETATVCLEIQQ
As to the kind of experiment: Leishmania donovani Ubiquitin Activating Enzyme (LdE1). The conditions noted are these: 30 µM. On the set-up: scale not given: direction of the effect not stated beside the values. The class given is functional.

Assay [4] concerns the target AMP-activated protein kinase, AMPK (Homo sapiens) (UniProt P54646+O43741+P54619+Q9UGJ0+Q9Y478+Q13131+Q9UGI9). As to the kind of experiment: AMP-dependent Kinase enzyme assay. An in vitro enzyme assay that detects ADP turnover that is directly proportional to AMPK activity. This uses naive AMPK that is activated during the assay with MK-8722. The class given is functional. Further details: scale not given: direction of the effect not stated beside the values. The following applies: 30 µM.

For assay [5], the target named is Sialic acid-binding Ig-like lectin 9 (Homo sapiens) (UniProt Q9Y336). As to the kind of experiment: Hs-Siglec9 ALPHAscreen SOP 20170721. The following applies: 10 µM. Further details: scale not given: direction of the effect not stated beside the values. On the technique in general: Alpha assays give light when donor and acceptor beads are brought close together.

Assay [6] concerns Trypanosoma cruzi. As to the kind of experiment: Trypanosoma cruzi phosphomannomutase and mannose-1-phosphate guanylyltransferase assay. The following applies: 10 µM. In kind it is functional. Further details: scale not given: direction of the effect not stated beside the values.
Assay [7] concerns the target T3, Arginase-2, mitochondrial (Homo sapiens) (UniProt P78540).
T3 sequence (whole entry): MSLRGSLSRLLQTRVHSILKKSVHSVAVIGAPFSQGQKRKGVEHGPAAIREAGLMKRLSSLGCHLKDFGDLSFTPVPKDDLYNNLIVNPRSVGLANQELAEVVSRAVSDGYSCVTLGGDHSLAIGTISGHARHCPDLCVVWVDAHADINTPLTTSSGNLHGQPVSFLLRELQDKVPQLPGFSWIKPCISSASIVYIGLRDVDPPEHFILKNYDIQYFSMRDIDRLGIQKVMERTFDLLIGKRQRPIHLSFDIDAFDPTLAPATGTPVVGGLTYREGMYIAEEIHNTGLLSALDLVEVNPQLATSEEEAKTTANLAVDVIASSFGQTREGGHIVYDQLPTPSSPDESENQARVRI
As to the kind of experiment: in vitro enzyme assay to detect the production of urea directly proportional to the activity of Arginase II. The conditions noted are these: 33.3 µM. The class given is functional. Further details: scale not given: in the data most compounds retested in dose-response had high values.

Assay [8] concerns the target T4, Proteasome subunit beta (Trypanosoma cruzi) (UniProt O96673).
T4 sequence (whole entry): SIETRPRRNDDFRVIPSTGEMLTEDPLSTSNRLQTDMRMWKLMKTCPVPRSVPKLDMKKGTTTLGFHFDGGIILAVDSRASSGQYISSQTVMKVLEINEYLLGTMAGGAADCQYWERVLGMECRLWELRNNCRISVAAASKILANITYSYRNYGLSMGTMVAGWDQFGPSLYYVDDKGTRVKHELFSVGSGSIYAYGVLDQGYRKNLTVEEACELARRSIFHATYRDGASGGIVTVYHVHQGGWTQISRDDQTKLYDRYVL
The experiment in a line: Trypanosoma cruzi proteasome chymotrypsin-like activity (TcProtChymo) assay. The conditions noted are these: 9.37 µM. In kind it is functional. On the set-up: scale not given: in the data most compounds retested in dose-response had high values.

Assay [9] is filed under the species Homo sapiens. The experiment in a line: To identify inhibition of the IFN signalling (Jak-Stat) pathway via expression of an eGFP reporter gene under the control of an IFN-stimulated response element (ISRE) containing MxA promoter. On the set-up: scale not given: direction of the effect not stated beside the values. The following applies: 30 µM. The class given is functional.

Assay [10] has as its target T5, Tyrosyl-tRNA synthetase, putative (Trypanosoma cruzi (strain CL Brener)) (UniProt Q4DSP6).
T5 sequence (whole entry): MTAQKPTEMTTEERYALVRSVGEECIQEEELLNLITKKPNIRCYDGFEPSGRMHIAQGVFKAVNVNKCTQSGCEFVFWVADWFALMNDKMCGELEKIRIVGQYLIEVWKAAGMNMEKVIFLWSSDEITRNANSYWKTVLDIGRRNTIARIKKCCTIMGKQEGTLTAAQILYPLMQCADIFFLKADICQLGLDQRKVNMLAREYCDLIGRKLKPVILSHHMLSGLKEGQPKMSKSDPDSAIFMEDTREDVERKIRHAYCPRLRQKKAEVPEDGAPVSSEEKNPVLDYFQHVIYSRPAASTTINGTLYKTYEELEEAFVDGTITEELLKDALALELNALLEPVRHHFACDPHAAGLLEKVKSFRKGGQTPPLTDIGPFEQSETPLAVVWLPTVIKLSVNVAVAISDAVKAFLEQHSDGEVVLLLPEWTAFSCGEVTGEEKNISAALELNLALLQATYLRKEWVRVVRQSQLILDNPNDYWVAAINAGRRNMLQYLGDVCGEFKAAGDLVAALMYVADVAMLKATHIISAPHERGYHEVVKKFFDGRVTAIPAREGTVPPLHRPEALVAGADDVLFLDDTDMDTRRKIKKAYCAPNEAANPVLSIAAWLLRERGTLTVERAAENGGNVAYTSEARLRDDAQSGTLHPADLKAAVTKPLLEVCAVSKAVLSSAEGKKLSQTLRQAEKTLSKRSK
As to the kind of experiment: Trypanosoma cruzi tyrosyl tRNA synthetase (TcYRS) _High Tyrosine SOP. The class given is functional. Further details: scale not given: in the data most compounds retested in dose-response had high values. The following applies: 30 µM.

The target of assay [11] is T5, Tyrosyl-tRNA synthetase, putative (Trypanosoma cruzi (strain CL Brener)). As to the kind of experiment: Trypanosoma cruzi tyrosyl tRNA synthetase (TcYRS) SOP. In kind it is functional. On the set-up: scale not given: direction of the effect not stated beside the values. The following applies: 30 µM.
For assay [12], the target named is Chromo domain-containing protein 1 (Saccharomyces cerevisiae (strain ATCC 204508 / S288c) (Baker's yeast)) (UniProt P32657). The experiment in a line: ScCHD-1 Enzyme Inhibition Assay. In kind it is functional. Further details: scale not given: in the data most compounds retested in dose-response had high values. The following applies: 30 µM.
Chromo domain-containing protein 1 (Saccharomyces cerevisiae (strain ATCC 204508 / S288c) (Baker's yeast)), sequence (P32657 whole entry, the tested form may be a part): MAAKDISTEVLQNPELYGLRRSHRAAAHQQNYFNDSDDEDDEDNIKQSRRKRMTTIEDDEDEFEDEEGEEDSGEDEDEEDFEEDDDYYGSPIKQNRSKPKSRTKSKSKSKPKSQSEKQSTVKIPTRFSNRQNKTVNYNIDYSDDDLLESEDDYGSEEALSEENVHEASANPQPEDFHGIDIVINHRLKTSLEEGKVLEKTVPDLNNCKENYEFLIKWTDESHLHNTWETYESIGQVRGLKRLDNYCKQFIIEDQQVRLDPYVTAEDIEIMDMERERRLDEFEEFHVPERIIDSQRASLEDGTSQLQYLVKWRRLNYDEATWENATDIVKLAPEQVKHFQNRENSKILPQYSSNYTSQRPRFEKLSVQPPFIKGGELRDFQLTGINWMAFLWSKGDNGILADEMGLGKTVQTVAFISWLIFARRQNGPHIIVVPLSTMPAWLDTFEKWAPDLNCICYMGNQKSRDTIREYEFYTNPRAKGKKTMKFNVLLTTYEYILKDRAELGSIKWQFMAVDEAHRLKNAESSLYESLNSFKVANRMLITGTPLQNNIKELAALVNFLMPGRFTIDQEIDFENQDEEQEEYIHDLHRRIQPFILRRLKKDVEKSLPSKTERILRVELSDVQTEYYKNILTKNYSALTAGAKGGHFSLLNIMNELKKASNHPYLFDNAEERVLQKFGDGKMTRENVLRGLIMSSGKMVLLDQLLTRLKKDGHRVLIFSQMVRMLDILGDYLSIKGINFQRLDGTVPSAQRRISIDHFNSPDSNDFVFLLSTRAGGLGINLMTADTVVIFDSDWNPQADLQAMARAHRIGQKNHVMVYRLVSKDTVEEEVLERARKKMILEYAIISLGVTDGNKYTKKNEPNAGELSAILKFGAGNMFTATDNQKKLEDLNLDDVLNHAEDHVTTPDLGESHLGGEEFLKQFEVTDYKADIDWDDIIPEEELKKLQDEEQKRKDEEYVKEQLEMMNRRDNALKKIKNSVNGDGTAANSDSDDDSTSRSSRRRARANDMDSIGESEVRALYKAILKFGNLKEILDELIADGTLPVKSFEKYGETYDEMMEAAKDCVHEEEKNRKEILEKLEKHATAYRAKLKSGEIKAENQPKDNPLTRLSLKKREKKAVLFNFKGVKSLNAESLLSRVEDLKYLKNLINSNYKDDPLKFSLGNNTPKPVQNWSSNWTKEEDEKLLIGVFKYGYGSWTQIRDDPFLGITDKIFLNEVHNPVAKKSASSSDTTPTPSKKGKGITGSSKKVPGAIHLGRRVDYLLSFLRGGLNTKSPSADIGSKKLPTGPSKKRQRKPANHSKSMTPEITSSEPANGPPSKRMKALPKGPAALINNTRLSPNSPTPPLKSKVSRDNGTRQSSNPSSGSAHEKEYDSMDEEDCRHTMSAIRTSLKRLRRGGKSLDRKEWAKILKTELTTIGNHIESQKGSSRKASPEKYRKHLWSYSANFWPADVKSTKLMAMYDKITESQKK

Sialic acid-binding Ig-like lectin 9 (Homo sapiens), sequence (Q9Y336 whole entry): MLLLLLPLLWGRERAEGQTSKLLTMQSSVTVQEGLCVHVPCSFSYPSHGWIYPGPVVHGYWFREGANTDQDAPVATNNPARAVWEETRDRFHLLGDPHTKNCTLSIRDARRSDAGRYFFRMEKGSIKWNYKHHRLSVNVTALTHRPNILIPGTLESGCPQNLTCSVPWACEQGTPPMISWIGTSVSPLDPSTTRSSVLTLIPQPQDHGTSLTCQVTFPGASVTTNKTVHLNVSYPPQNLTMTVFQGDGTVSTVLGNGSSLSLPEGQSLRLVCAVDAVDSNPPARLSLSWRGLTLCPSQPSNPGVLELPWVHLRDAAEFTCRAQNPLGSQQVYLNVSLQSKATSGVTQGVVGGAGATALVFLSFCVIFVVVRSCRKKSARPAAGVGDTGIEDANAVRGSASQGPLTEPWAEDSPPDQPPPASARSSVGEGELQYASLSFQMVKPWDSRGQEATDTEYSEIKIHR
Protein translocase subunit SecA (Escherichia coli (strain K12)), sequence (P10408 whole entry): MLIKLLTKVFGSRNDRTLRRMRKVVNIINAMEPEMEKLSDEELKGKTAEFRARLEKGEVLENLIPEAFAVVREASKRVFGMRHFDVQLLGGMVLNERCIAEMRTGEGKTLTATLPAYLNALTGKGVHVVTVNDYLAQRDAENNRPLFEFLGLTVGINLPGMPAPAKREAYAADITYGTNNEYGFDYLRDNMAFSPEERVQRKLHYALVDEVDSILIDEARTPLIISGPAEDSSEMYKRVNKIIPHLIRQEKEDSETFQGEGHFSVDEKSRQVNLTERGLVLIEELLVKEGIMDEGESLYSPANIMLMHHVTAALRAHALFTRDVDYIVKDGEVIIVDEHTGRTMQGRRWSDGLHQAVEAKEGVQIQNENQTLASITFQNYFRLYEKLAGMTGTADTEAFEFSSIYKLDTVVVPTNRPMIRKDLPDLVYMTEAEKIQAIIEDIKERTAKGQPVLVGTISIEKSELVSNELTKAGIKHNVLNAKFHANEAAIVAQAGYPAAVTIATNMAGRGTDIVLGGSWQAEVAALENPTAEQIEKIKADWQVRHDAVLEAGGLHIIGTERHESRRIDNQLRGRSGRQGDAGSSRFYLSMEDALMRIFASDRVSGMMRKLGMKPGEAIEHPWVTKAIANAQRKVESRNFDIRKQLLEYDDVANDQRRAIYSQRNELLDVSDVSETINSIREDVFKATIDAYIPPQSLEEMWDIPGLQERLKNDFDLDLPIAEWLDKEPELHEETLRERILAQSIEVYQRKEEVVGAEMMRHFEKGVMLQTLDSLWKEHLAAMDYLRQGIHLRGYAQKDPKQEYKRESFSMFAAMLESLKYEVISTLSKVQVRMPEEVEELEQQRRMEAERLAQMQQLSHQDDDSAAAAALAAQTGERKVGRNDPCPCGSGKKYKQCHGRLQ

Turning to `O=C(CC1=CCCCC1)NCCc1csc(N2CCCC2)n1`, the PXC50 in assay [1] (BOTTOM 3.701535951, HILLSLOPE 1.30756587, MAX_EFFECT 71.01449275, TOP 100.0) was 4.26; in [1] (BOTTOM -1.141810122, HILLSLOPE 1.921557011, MAX_EFFECT 84.15841584, TOP 100.0), 4.32; in [1] (MAX_EFFECT 3.162055336), under 4; in assay [1] (MAX_EFFECT 8.571428571), under 4; in assay [1] (MAX_EFFECT 50.53763441) it was under 4. For the same compound, the Percent Effect in assay [2] is -6.52%; in assay [3], -5.33%; in assay [4] it was -0.418%; in [5], 8.91%; in assay [6], 15.9%; in [7], -1.56%. Also, the Percent Effect in assay [8] is 25.3%; in assay [9] it was -20.2%; in assay [10], 23.5%; in assay [11], 8.64%; in assay [12], 33%.

As for `Cc1cccnc1NC(=O)NCc1ccc(N2CCNC(=O)C2)cc1`, the PXC50 is 4.39 in assay [1] (BOTTOM 2.91901785, HILLSLOPE 1.51189845, MAX_EFFECT 82.83828383, TOP 100.0); 4.45 in assay [1] (BOTTOM 3.848291916, HILLSLOPE 1.411514836, MAX_EFFECT 84.7826087, TOP 100.0); 4.48 in [1] (BOTTOM 5.032769966, HILLSLOPE 1.524648586, MAX_EFFECT 89.96415771, TOP 100.0); under 4 in assay [1] (MAX_EFFECT 2.073365231); under 4 in [1] (MAX_EFFECT 2.495201536). For the same compound, the Percent Effect is -3.51% in assay [2]; 15.6% in assay [3]; 9.04% in assay [4]; 11.4% in [5]; 1.5% in assay [6]; -2.13% in [7]. Moreover, the Percent Effect in assay [8] was 8.78%; in [9] it was 5.74%; in assay [10], 41.8%; in assay [11] it was 34.1%; in assay [12] it was -8.16%.

As to `O=C(c1cc(=O)n(-c2ccccc2)[nH]1)N1CCCC(c2ccn[nH]2)C1` (stereo unspecified), the PXC50 in assay [1] (BOTTOM 0.320076031, HILLSLOPE 1.262872317, MAX_EFFECT 68.45753899, TOP 100.0) is 4.26; in [1] (BOTTOM -1.400745031, HILLSLOPE 1.149427593, MAX_EFFECT 63.75838926, TOP 91.13261067) it was 4.31; in [1] (BOTTOM -5.915072335, HILLSLOPE 1.793815397, MAX_EFFECT 65.97222222, TOP 99.62132459), 4.18. Moreover, in assay [4], the Percent Effect is -16.1%.
